This is one part of a sample in which hits are shown more often than they occur.
nsP2pro inh: Primary qHTS for inhibitors of NSP2Pro chikungunya virus (CHIKV) | Polyprotein P1234 (Chikungunya virus (strain S27-African prototype)), Q8JUX6 | FRET peptide cleavage, nsP2pro, fluorescence 1 h | hit rate 1.1% among 31,000 | Potency, µM (doses to about 24.9 µM), most hits filed as inhibitors; calls by dose curve; note: nearly all actives have a fitted effect of over 60% in size
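Purified recombinant nsP2pro (150 nM final) in 10 mM Tris-HCl pH 8.0 with 0.01% Tween 20 was preincubated 15 min at room temperature with compound (7 concentrations, up to 25 uM). FRET peptide 2 substrate (2.5 uM final) was then added; fluorescence was read after 1 h.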
Large screens that a line does not name were inactive.

COc1ccc(-c2nc(Nc3ccc(F)c(F)c3)c3ccccc3n2)cc1	none
CN1CCN(c2ccc(NC(=O)CN(C)Cc3c(O)ccc4ccccc34)cc2)CC1	nsP2pro inh 13µM
COCC(=O)N1c2nc(C(C)C)nn2C2(CCCCC2)[C@@H]2CCCC[C@@H]21	nsP2pro inh 11µM
Cn1c(=O)cc(SCC(=O)N2CCN(c3ccccc3F)CC2)c2ccccc21	none
CCc1ccc(NC(=O)Cn2c(=O)c3cc(Cl)ccc3n3nncc23)cc1	none
COc1ccccc1CNc1nc2c(S(=O)(=O)c3ccc(C)c(C)c3)nnn2c2ccc(Cl)cc12	none
CCCCC(=O)N(Cc1ccc(-c2ccccc2-c2nnn[nH]2)cc1)[C@H](C(=O)O)C(C)C (tested in a mixture with another compound)	none
COc1ccc(NS(=O)(=O)c2ccc(C)cc2)cc1C(=O)Nc1nc(-c2ccccc2)cs1	none
CC1C2=CC(=O)OC2(O)CC2C1CCC1C(C)(C)CCC(O)C21C (centres undefined)	none
C[N+](C)(C)CC(O)CC(=O)O (centres undefined)	none
CCc1nc2c(NS(=O)(=O)c3cccnc3)cccn2n1	none
COCC1=C(C(=O)O)N2C(=O)[C@@H](NC(=O)/C(=N\OC)c3csc(N)n3)[C@H]2SC1	none
Cc1cc(C)nc(NC(=S)N2CCN(c3ccc4nccn4c3)CC2)c1	none
COc1ccccc1-c1ccc(CN2CCCC(c3nc4ccc(C)cc4c(=O)[nH]3)C2)cc1 (centres undefined)	none
CNC(=O)c1cc(C2CC2)nc2onc(C3CCCN3C(=O)Cc3ccccn3)c12 (centres undefined)	none
O=C1N/C(=C\c2ccco2)C(=O)N1Cc1ccc(F)cc1	none
CCCCN(Cc1ccc(C(=O)NO)cc1)C(=O)Nc1ccccc1	none
CC1=CC(=O)CC2C1(O)CCC(C)C21CC(c2ccoc2)OC1=O (centres undefined)	none
Cc1c(P(=O)(c2ccccc2)c2ccccc2)c2ccccc2n1C	nsP2pro inh 11µM
CCOc1ccc(CCNC(=O)c2cc3sccc3n2Cc2ccc(Cl)c(F)c2)cc1OCC	none
Fc1cc(Nc2nc(-c3ccncc3)nc3ccccc23)ccc1-c1cn[nH]c1	none
O=C(O)/C(S)=C/c1c[nH]c2ccc(F)cc12	nsP2pro inh 11µM
CNC(=O)[C@@H]1CN(S(=O)(=O)C(C)C)C[C@H]1c1n[nH]c(C)n1	none
COc1ccc(C(=O)N2CCOC3(CCN(C(=O)CCN)CC3)C2)cc1	none
O=C(c1ccc(CCC2COc3ccccc3O2)cc1)N1CCCCC1 (centres undefined)	none
COc1cc2c(cc1OC)[C@H]1C[C@@H](OC(=O)[C@@H](N)C(C)C)[C@H](CC(C)C)CN1CC2	none
O=C(OCC#CCSc1nnc(-c2ccc3ccccc3c2)o1)c1ccccc1	none
COc1cc(Br)c(S(=O)(=O)Nc2ccc(C(F)(F)F)c(O[C@@H]3CCN(C)C3)c2)cc1OC	none
COc1cccc2sc(N(Cc3cccnc3)C(=O)C3COc4ccccc4O3)nc12 (centres undefined)	none
CCO/N=C(\C(=O)N[C@@H]1C(=O)N2C(C(=O)O)=C(Sc3nc(-c4cc[n+](C)cc4)cs3)CS[C@H]12)c1nsc(NP(=O)(O)O)n1	nsP2pro inh 11µM
O=C1N/C(=C\c2ccco2)C(=O)N1Cc1ccccc1	nsP2pro inh 13µM
CCOc1ccc(C(c2c(O)cc(C)n(CCOC)c2=O)N2CCN(c3ccccc3F)CC2)cc1 (centres undefined)	nsP2pro inh 13µM
O=C(c1ccc2c(c1)ncn2-c1ccccc1)N1CCCCC1	none
CN1CCOc2c(C(=O)NCCc3cnc[nH]3)cc(-c3ccccc3F)cc21	none
O=C(c1ccc2c(c1)ncn2-c1ccc(C(F)(F)F)cc1)N1CCCCC1	none
COc1cc(OC)cc(C(=O)Nc2ccc(Cl)c(-c3nc4ccc(N(C)C)cc4[nH]3)c2)c1	none
O=C(Nc1cccc(C(F)(F)F)c1)c1ccccc1NCc1ccncc1	none
C=CC1(C)CC(=O)C2(O)C(C)(O1)C(OC(C)=O)C(OC(=O)CCN(C)C)C1C(C)(C)CCC(O)C12C (centres undefined)	none
O=C1c2c(O)cccc2Cc2cccc(O)c21	none
Cc1cc(N[S+](=O)([O-])c2ccc(NC(=O)Cc3ccc4nccnc4c3)cc2)no1	none
Cn1cc(-c2cnc(Nc3cccnc3)c3c2CCO3)cn1	nsP2pro inh 8.9µM
CCN(Cc1ccccc1)C(=O)CCC[C@H]1NC[C@@H]2CC1CN(Cc1ccccc1)C2	none
CC1=C2CC3C(CCC3(C)O)C(C)(O)CC2OC1=O (centres undefined)	none
CCOC(=O)C1=C(C)NC(C)=C(C(=O)OCC)C1c1ccccc1/C=C/C(=O)OC(C)(C)C	none
C=C1C(=O)OC2C1CCC1(C)C(O)CCC(=C)C21 (centres undefined)	none
O=S(=O)(c1ccc(O)c2ncccc12)N1CCCCC1	none
COc1ccccc1Oc1ccc(N(Cc2cccnc2)S(=O)(=O)CC(F)(F)F)cc1	nsP2pro inh 11µM
O=C(O)c1ccc(-c2ccc3ncnc(NCc4cccs4)c3c2)o1	none
CC(=O)OC1C(O)C2C(C)C3=CC(=O)OC3(O)CC2C2(C)CCCC(C)(CO)C12 (centres undefined)	none
CCC[C@@H](C(=O)O)N1C(=O)[C@@H]2C[C@@H]3CCCC[C@@H]3N2C(=O)[C@@H]1C	none
COc1ccccc1NC(=O)C1=C(C)Nc2nc(SCc3ccccc3Cl)nn2C1c1ccncc1 (centres undefined)	none
C=C(C(=O)OC)C1C(O)CC2(C)C(O)CCC(=O)C2C1O (centres undefined)	none
Cc1c(P(=S)(c2ccccc2)c2ccccc2)c2ccccc2n1Cc1ccccc1	none
C=C1C(=O)O[C@@H]2[C@H]3C(=C)[C@@H](O)C[C@H]3C(=C)C[C@@H](O)[C@@H]12	none
O=C(Nc1ccc2c(N3CCOCC3)ncnc2c1)c1cccc(Cl)c1	none
O=C(NC1CCN(CCCCC2(C(=O)NCC(F)(F)F)c3ccccc3-c3ccccc32)CC1)c1ccccc1-c1ccc(C(F)(F)F)cc1	none
Fc1ccc(-c2nnc(CCCCSc3nnc(-c4cccc5ccccc45)o3)o2)cc1	none
O=C(O)CC(O)C(=O)O (centres undefined)	none
CN(CC(=O)Nc1ccc(N2CCOCC2)cc1)Cc1ccccc1O	none
O=C(Nc1ccc(-c2nc3ccccc3[nH]2)cc1)c1ccc2ncsc2c1	nsP2pro inh 11µM
CC1=C(c2ccc(Cl)cc2)S(=O)(=O)N=C1N1CCC(C(=O)NCCc2ccco2)CC1	nsP2pro inh 11µM
COCC1CN(Cc2ccc(C(C)C)cc2)CC12CCNCC2 (centres undefined)	none
O=C(Nc1ccccc1)Nc1ccc2n(c1=O)C[C@H]1C[C@@H]2CN(C(=O)c2ccccc2)C1	none
OCc1ccc(-c2ccc3ncnc(N4CCOCC4)c3c2)o1	nsP2pro inh 13µM
O=C(Nc1cccc2nn(-c3ccc(F)cc3)cc12)c1ccccn1	none
CCOC(=O)NNc1ccc(N(CC)CC(C)O)nn1 (centres undefined)	nsP2pro inh 11µM
Cc1csc(NC(=O)c2nc3c(o2)CCN(Cc2ccccc2F)CC3)n1	nsP2pro inh 13µM
CC(=O)OC1CCC2(C)C(CCC3(C)C2CC=C2C4C(C)C(C)CCC4(C)CCC23C)C1(C)C(=O)O (centres undefined)	nsP2pro inh 1.2µM
